The whole screen tested about 140,000 compounds, of which about 2,100 (1.5%) were called active.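 Rule for the calls: active = viability at or under a set limit, the compound median less 4 SD (cut at about 6% in these data); inactive = the rest.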 The full list was thinned out, with actives kept by preference.
assay: primary screen for growth suppressors in beta-catenin knockout HCT116 cells (colon tumor, human) (AID 818); settings: CellTiter-Glo, 60 h, at 10 µM, hits give low values;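 note: 0% = Hyamine 1622 control at 20 µM and 100% = untreated cell control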

Row | Compound | viability
1 | Cc1ccc(S(=O)(=O)NCCSc2ccccc2)cc1[N+](=O)[O-] | 104% (inactive)
2 | CCCn1nc(NS(=O)(=O)c2ccccc2)c2cc3cc(C)ccc3nc21 | 91.5% (inactive)
3 | Cc1ccc(S(=O)(=O)c2ccc(Cl)cc2)cc1S(=O)(=O)NC(C(=O)O)C(C)C (configuration not stated) | 97.6% (inactive)
4 | CCN1CN(Cc2ccccc2)CNC1=S | 94.5% (inactive)
5 | O=C1/C(=C\c2ccccc2Cl)SC(=S)N1CCC(=O)N1CCCc2ccccc21 | 4.79% (active)
6 | COCCn1c(SCC(=O)Nc2ccc3c(c2)CCC3)nc2ccccc2c1=O | 81.5% (inactive)
7 | CCCOc1ccc(C(=O)C(CCC(CNCC)C(=O)c2ccc(OCCC)cc2)CNCC)cc1 (configuration not stated) | 0.87% (active)
8 | COc1ccc(C)cc1Nc1nc(-c2c(C)[nH]c3ccccc23)cs1 | 89.8% (inactive)
9 | CCc1ccc(NC(=O)C(C)OC(=O)/C=C/c2cccc([N+](=O)[O-])c2)cc1 (configuration not stated) | 90.3% (inactive)
10 | Cc1cc(C)c2nc(SCCC#N)nc(C)c2c1 | 109% (inactive)
11 | S=C(Nc1cccc(Cl)c1)Nc1ccc2cn[nH]c2c1 | 77.5% (inactive)
12 | Cc1[nH]c(=O)c(C(=O)/C=C/c2ccccc2)c2c1CCCC2 | 2.53% (active)
13 | O=C(NN1C(=O)C2C3C=CC(C3)C2C1=O)c1ccco1 (configuration not stated) | 93.7% (inactive)
14 | COc1ccc(CN2CN(C(C)C)CSC2=S)cc1 | 5.75% (active)
15 | COc1ccc(Oc2c(Cl)cnn(-c3ccccc3)c2=O)cc1 | 5.5% (active)
16 | CC1CCCC(NC(=O)COC(=O)[C@@H]2CC(O)CN2S(=O)(=O)c2ccc3c(c2)OCCO3)C1C (some centres not stated) | 96.2% (inactive)
17 | CN(c1ccccc1)S(=O)(=O)c1ccc(Cl)c(C(=O)NCCc2c[nH]c3ccccc23)c1 | 78.7% (inactive)
18 | Cc1cccc(-n2c(C)cc(/C=N\NC(=O)c3cccs3)c2C)c1 | 60.6% (inactive)
19 | CCC(C)C(=O)Nc1cc([N+](=O)[O-])ccc1Cl (configuration not stated) | 96.4% (inactive)
20 | Fc1ccc2c(c1)C(c1cccnc1)=NNC(c1cccs1)=N2 | 40.4% (inactive)
21 | O=C(CSC(=S)N1CCOCC1)c1ccccc1 | 98.3% (inactive)

Row | Compound | viability
22 | CCN1CCN(C(c2cccnc2)c2cc(Cl)c3cccnc3c2O)CC1 (configuration not stated) | 45.3% (inactive)
23 | CCc1ccc2c(c1)C1(NN=C(c3ccccc3)S1)C(=O)N2 (configuration not stated) | 4.17% (active)
24 | O=C1OC(c2ccc(Cl)cc2)=N/C1=C\c1cccnc1 | 95.6% (inactive)
25 | CNC(=O)/C(C#N)=C/c1c(F)cccc1Cl | 74.3% (inactive)
26 | COc1ccc(C(C(=O)NC2CCCCC2)N(C(=O)Cc2c[nH]c3ccccc23)c2ccccc2)cc1OC (configuration not stated) | 63.4% (inactive)
27 | COC(=O)Cc1ccc(NC(=S)NCc2ccc(Cl)cc2)cc1 | 84.8% (inactive)
28 | NC(=O)Nc1ccccc1C(=O)NCCc1ccccc1 | 99.7% (inactive)
29 | CCN1/C(=C/c2ccc3ccc(C)cc3[n+]2CC)Sc2ccccc21 | 2.41% (active)
30 | Cc1ccc(C(=O)NC(C)c2ccccc2)cc1Br (configuration not stated) | 83.5% (inactive)
31 | COC(=O)c1sccc1NC(=O)COc1ccc(Cl)cc1 | 68.7% (inactive)
32 | COc1ccc2nc(Nc3nc4cc5c(cc4s3)OCCO5)sc2c1 | 90.5% (inactive)
33 | Cc1cccc(OCC(=O)NC(=S)Nc2ccccc2N2CCOCC2)c1 | 98.4% (inactive)
34 | CC(=O)c1c(O)cc2n(c1=O)-c1ccc(Cl)cc1C2(C)C | 91.5% (inactive)
35 | COc1cc(/C=C2\SC(=S)N(Nc3ncc(C(F)(F)F)cc3Cl)C2=O)cc(OC)c1OC | 109% (inactive)
36 | COC(=O)Cn1c(=NC(=O)c2cc(OC)c(OC)c(OC)c2)sc2cc(OC)ccc21 | 81.5% (inactive)
37 | O=C(Nc1cc(N2CCOCC2)ncn1)NC1(C(F)(F)F)Oc2ccc(Cl)cc2O1 (configuration not stated) | 76.8% (inactive)
38 | CCOc1cc(N2CCOCC2)c(OCC)cc1NC(=O)COc1cccc2cccnc12 | 4.29% (active)
39 | CC(=O)NS(=O)(=O)c1ccc(NC(=O)C2C3C=CC(C3)C2C(=O)O)cc1 (configuration not stated) | 98.2% (inactive)
40 | COc1ccc(-n2c(C)cc(C(=O)CN3C(=O)NC4(CCc5ccccc54)C3=O)c2C)cc1 (configuration not stated) | 70.1% (inactive)
41 | O=C(Nc1cn(-c2ccccc2)nc1-c1ccccc1)c1ccccc1 | 82% (inactive)
42 | NC(=O)c1ccccc1N=Cc1ccc2ccccc2c1 | 35.3% (inactive)

Row | Compound | viability
43 | O=C(Nc1cccc(Cl)c1)Nc1ccccc1NS(=O)(=O)c1cccs1 | 71.1% (inactive)
44 | O=S(=O)(NCC1CCCO1)c1cnc(Cl)c(Cl)c1 (configuration not stated) | 69.3% (inactive)
45 | Cc1ccc(S(=O)(=O)N(Cc2ccc(Cl)cc2)c2ccccc2C(=O)NCc2cccnc2)cc1 | 81.5% (inactive)
46 | Cc1[nH]n(-c2cccc(Cl)c2)c(=O)c1/C=N/n1c(C)nc2ccccc2c1=O | 85.9% (inactive)
47 | Cc1ccc2[nH]cc(CCNC(=O)c3ccc([N+](=O)[O-])cc3)c2c1 | 106% (inactive)
48 | COc1cccc(NC(=O)Cc2ccc(C)cc2)c1 | 99.6% (inactive)
49 | CC(C)CC[n+]1ccn(C2=C([O-])c3ccccc3C(=O)/C2=N\S(=O)(=O)c2ccccc2)c1 | 2.01% (active)
50 | O=C(COC(=O)Cc1ccc(Br)cc1)Nc1c(F)c(F)c(F)c(F)c1F | 94.5% (inactive)
51 | CSc1ccc(/C=N/NC(=O)c2cccc(Cl)c2)cc1 | 84.1% (inactive)
52 | O=[N+]([O-])c1ccc(C=Nc2ccc(Cl)cc2Cl)s1 | 3.51% (active)
53 | CN(Cc1ccccc1)Cc1ccccc1F | 83% (inactive)
54 | CC1(c2ccccc2)CC(C)(C)N(C(=O)c2cc([N+](=O)[O-])cc([N+](=O)[O-])c2)c2ccccc21 (configuration not stated) | 69% (inactive)
55 | CCc1ccc(-c2nn(-c3ccccc3)cc2CSC(=N)N)cc1 | 1.57% (active)
56 | O=C(CSc1nc2ccccc2[nH]1)N/N=C/C=C\c1ccccc1[N+](=O)[O-] | 57.4% (inactive)
57 | CCOc1ncccc1C(=O)N(CC)CC(=O)Nc1ccc(NC(C)=O)cc1 | 104% (inactive)
58 | O=C1CCCCC(=O)c2ccccc2N1 | 101% (inactive)
59 | COc1cccc2sc(Nc3nc(C)c(C(C)=O)s3)nc12 | 5.29% (active)
60 | N#C/C(=C(/O)COc1cccc2ccccc12)c1nc2ccccc2[nH]1 | 79.3% (inactive)
61 | CCOc1ccc2nc(Nc3nc4ccc(NC(C)=O)cc4s3)sc2c1 | 74.6% (inactive)
62 | Cc1cccc(N2CCN(C(=O)c3cnn4c(C(F)F)cc(-c5ccccc5)nc34)CC2)c1C | 2.3% (active)

— PubChem BioAssay AID818 (SRMLSC, 2007)
